{"source": "the supplement of paper PMC12350171", "note": "Counter-ions that a name gives are not always drawn.", "data": [{"tested_on": "Haemophilus parainfluenzae", "experiment": "growth AUC normalised to DMSO control (fraction of control); higher = less growth inhibition, active = hit call of the paper", "details": "20 µM;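 active = AUC significantly below DMSO controls by Student t-fit with adjusted P under 0.01; inactive = not significantly reduced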", "outline": "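Pathogens passaged twice anaerobically were inoculated at a starting OD578 of 0.01 into pre-reduced mGAM plates with drug at 20 μM and 1% DMSO, sealed with breathable membranes. Haemophilus parainfluenzae medium was supplemented with hemin and NAD. OD578 was read hourly for 24 h, with three biological replicates. Growth-curve AUC was computed by the trapezoidal rule up to the exponential-to-stationary transition and normalised to DMSO controls on the same plate.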", "values": [{"molecule": "C#CCN(C)Cc1ccccc1", "note": "[Pargyline hydrochloride]", "growth AUC normalised to DMSO control": "0.979 (inactive)"}, {"molecule": "NNCCc1ccccc1", "note": "[Phenelzine sulfate]", "growth AUC normalised to DMSO control": "1.02 (inactive)"}, {"molecule": "CCOc1ccc(NC(C)=O)cc1", "note": "[Phenacetin]", "growth AUC normalised to DMSO control": "0.924 (inactive)"}, {"molecule": "Cc1cccc(CN2CCN(C(c3ccccc3)c3ccc(Cl)cc3)CC2)c1", "note": "(centres undefined) [Meclozine dihydrochloride]", "growth AUC normalised to DMSO control": "0.948 (inactive)"}, {"molecule": "CCN(CC)CCOC(=O)C(c1ccccc1)C1CCCCC1", "note": "(centres undefined) [Drofenine hydrochloride]", "growth AUC normalised to DMSO control": "0.992 (inactive)"}, {"molecule": "CC1CCc2cc(F)cc3c(=O)c(C(=O)O)cn1c23", "note": "(centres undefined) [Flumequine]", "growth AUC normalised to DMSO control": "0.066 (active)"}, {"molecule": "Clc1ccc(COC(Cn2ccnc2)c2ccc(Cl)cc2Cl)c(Cl)c1", "note": "(centres undefined) [Miconazole]", "growth AUC normalised to DMSO control": "0.997 (inactive)"}, {"molecule": "Cc1ncc([N+](=O)[O-])n1CC(C)O", "note": "(centres undefined) [Secnidazole]", "growth AUC normalised to DMSO control": "0.937 (inactive)"}, {"molecule": "CO[C@@]1(NC(=O)C(C(=O)O)c2ccc(O)cc2)C(=O)N2C(C(=O)O)=C(CSc3nnnn3C)CO[C@@H]21", "note": "(some centres undefined) [Moxalactam disodium salt]", "growth AUC normalised to DMSO control": "0.076 (active)"}, {"molecule": "Cn1cnc([N+](=O)[O-])c1Sc1ncnc2[nH]cnc12", "note": "[Azathioprine]", "growth AUC normalised to DMSO control": "1.11 (inactive)"}, {"molecule": "CCN(CC)CC(=O)Nc1c(C)cccc1C", "note": "[Lidocaine hydrochloride]", "growth AUC normalised to DMSO control": "1.02 (inactive)"}, {"molecule": "CC(=O)O[C@]1(C(C)=O)CC[C@H]2[C@@H]3C=C(Cl)C4=CC(=O)CC[C@]4(C)[C@H]3CC[C@@]21C", "note": "[Chlormadinone acetate]", "growth AUC normalised to DMSO control": "1.01 (inactive)"}, {"molecule": "CC(C)(C#N)c1cc(Cn2cncn2)cc(C(C)(C)C#N)c1", "note": "[Anastrozole]", "growth AUC normalised to DMSO control": "1.1 (inactive)"}, {"molecule": "CN(CCOc1ccc(CC2SC(=O)NC2=O)cc1)c1ccccn1", "note": "(centres undefined) [Rosiglitazone hydrochloride]", "growth AUC normalised to DMSO control": "1.06 (inactive)"}, {"molecule": "CCC(=O)[C@@]1(C)[C@H](C)C[C@H]2[C@@H]3CCC4=CC(=O)C=C[C@]4(C)[C@H]3[C@@H](O)C[C@@]21C", "note": "[Rimexolone]", "growth AUC normalised to DMSO control": "0.998 (inactive)"}, {"molecule": "Cc1onc(-c2ccccc2)c1C(=O)N[C@@H]1C(=O)N2[C@@H]1SC(C)(C)[C@@H]2C(=O)O", "note": "[Oxacillin sodium]", "growth AUC normalised to DMSO control": "0.928 (inactive)"}, {"molecule": "CC1(C)NC(=O)N(c2ccc([N+](=O)[O-])c(C(F)(F)F)c2)C1=O", "note": "[Nilutamide]", "growth AUC normalised to DMSO control": "0.977 (inactive)"}, {"molecule": "CC(C)(C)NCC(O)c1cc(O)cc(O)c1", "note": "(centres undefined) [Terbutaline hemisulfate]", "growth AUC normalised to DMSO control": "1.06 (inactive)"}, {"molecule": "CC(C)(C)NCC(O)c1ccc(O)c(CO)c1", "note": "(centres undefined) [Salbutamol]", "growth AUC normalised to DMSO control": "0.895 (inactive)"}, {"molecule": "Cc1cc(C(C)(C)C)cc(C)c1CC1=NCCN1", "note": "[Xylometazoline hydrochloride]", "growth AUC normalised to DMSO control": "0.996 (inactive)"}, {"molecule": "Clc1ccccc1C(c1ccccc1)(c1ccccc1)n1ccnc1", "note": "[Clotrimazole]", "growth AUC normalised to DMSO control": "0.968 (inactive)"}, {"molecule": "CC(C)NC[C@H](O)COc1ccc(CC(N)=O)cc1", "note": "[(S,-) Atenolol]", "growth AUC normalised to DMSO control": "1.01 (inactive)"}, {"molecule": "O=C(O)CCCC[C@@H]1SC[C@@H]2NC(=O)N[C@@H]21", "note": "[Biotin]", "growth AUC normalised to DMSO control": "1.01 (inactive)"}, {"molecule": "COc1ccc2c(c1)c(CC(=O)O)c(C)n2C(=O)c1ccc(Cl)cc1", "note": "[Indomethacin]", "growth AUC normalised to DMSO control": "0.975 (inactive)"}, {"molecule": "O=C(Cn1ccnc1[N+](=O)[O-])NCCO", "note": "[Etanidazole]", "growth AUC normalised to DMSO control": "0.929 (inactive)"}, {"molecule": "CC1(C)O[C@@H]2C[C@H]3[C@@H]4CCC5=CC(=O)CC[C@]5(C)[C@@]4(F)[C@@H](O)C[C@]3(C)[C@]2(C(=O)CCl)O1", "note": "[Halcinonide]", "growth AUC normalised to DMSO control": "1 (inactive)"}, {"molecule": "CC[N+](CC)(CC(=O)Nc1c(C)cccc1C)Cc1ccccc1", "note": "[Denatonium benzoate]", "growth AUC normalised to DMSO control": "1.05 (inactive)"}, {"molecule": "CS(=O)(=O)c1ccc([C@@H](O)[C@@H](CO)NC(=O)C(Cl)Cl)cc1", "note": "[Thiamphenicol]", "growth AUC normalised to DMSO control": "0.032 (active)"}, {"molecule": "Fc1ccc(C(c2ccc(F)cc2)N2CCN(C/C=C/c3ccccc3)CC2)cc1", "note": "[Flunarizine dihydrochloride]", "growth AUC normalised to DMSO control": "0.97 (inactive)"}, {"molecule": "Cc1c(Cl)cccc1Nc1ncccc1C(=O)O", "note": "[Clonixin lysinate]", "growth AUC normalised to DMSO control": "1.06 (inactive)"}, {"molecule": "Cc1nnc(SCC2=C(C(=O)O)N3C(=O)[C@@H](NC(=O)Cn4cnnn4)[C@H]3SC2)s1", "note": "[Cefazolin sodium salt]", "growth AUC normalised to DMSO control": "0.0609 (active)"}, {"molecule": "Nc1ccc(S(=O)(=O)Nc2ccccn2)cc1", "note": "[Sulfapyridine]", "growth AUC normalised to DMSO control": "0.976 (inactive)"}, {"molecule": "CCn1cc(C(=O)O)c(=O)c2cnc(N3CCNCC3)nc21", "note": "[Pipemidic acid]", "growth AUC normalised to DMSO control": "0.915 (inactive)"}, {"molecule": "CN1CCC(=C2c3ccccc3C=Cc3ccccc32)CC1", "note": "[Cyproheptadine hydrochloride]", "growth AUC normalised to DMSO control": "0.921 (inactive)"}, {"molecule": "OCCOCCN1CCN(C2=Nc3ccccc3Sc3ccccc32)CC1", "note": "[Quetiapine hemifumarate]", "growth AUC normalised to DMSO control": "0.997 (inactive)"}, {"molecule": "CN(C)CCCC1(c2ccc(F)cc2)OCc2cc(C#N)ccc21", "note": "(centres undefined) [Citalopram hydrobromide]", "growth AUC normalised to DMSO control": "1.01 (inactive)"}, {"molecule": "CN(C)CCOc1ccc(/C(=C(/CCCl)c2ccccc2)c2ccccc2)cc1", "note": "[Toremifene]", "growth AUC normalised to DMSO control": "0.997 (inactive)"}, {"molecule": "N=C(N)NCCN1CCCCCCC1", "note": "[Guanethidine sulfate]", "growth AUC normalised to DMSO control": "1.03 (inactive)"}, {"molecule": "CCN(CC)CCNC(=O)c1cc(Br)c(N)cc1OC", "note": "[Bromopride]", "growth AUC normalised to DMSO control": "1.03 (inactive)"}]}]}
